# Laboratory results published in PubChem BioAssay AID434989 (The Scripps Research Institute Molecular Screening Center, 2010).
# Out of some 330,000 compounds screened, about 1,400 (0.42%) were called active. Shown is part of a subset that was picked to be rich in actives. Values without a mark were called inactive.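 The calls were made as follows: active = inhibition above its plate's threshold, mean inhibition of all tested compounds on the plate plus 3 SD (cut at about 37% in these data); inactive = the rest.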
# Target: Orexin/Hypocretin receptor type 1 (Homo sapiens) (UniProt O43613)
# Test: blockers of orexin-A calcium signaling via HCRTR1 – fluorescence, CHO/OX1R cells, Fluo-8 calcium, primary screen (AID 434989);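 also: 0% = orexin A challenge wells and 100% = SB-334867-A antagonist wells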
# Conditions: Fluo-8 calcium fluorescence, at 5 µM, hits give high values
# Chain of Orexin/Hypocretin receptor type 1 (Homo sapiens) (O43613 whole entry, looked up): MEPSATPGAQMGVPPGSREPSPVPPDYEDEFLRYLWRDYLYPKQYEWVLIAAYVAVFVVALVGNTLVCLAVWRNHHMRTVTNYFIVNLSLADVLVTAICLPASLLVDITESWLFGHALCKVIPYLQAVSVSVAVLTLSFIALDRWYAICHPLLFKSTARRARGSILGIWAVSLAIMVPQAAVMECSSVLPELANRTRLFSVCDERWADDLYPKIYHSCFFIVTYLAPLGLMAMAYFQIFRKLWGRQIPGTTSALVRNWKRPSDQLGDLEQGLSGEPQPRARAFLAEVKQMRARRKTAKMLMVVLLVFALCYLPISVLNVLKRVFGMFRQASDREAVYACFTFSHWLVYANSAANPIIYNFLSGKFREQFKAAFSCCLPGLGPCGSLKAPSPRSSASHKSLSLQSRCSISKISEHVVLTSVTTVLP
row,SMILES,inhibition
1,O=C(N/N=C/c1c(O)n(C2CC2)c(=S)[nH]c1=O)c1ccccc1,-22.4%
2,Nc1ccc([N+](=O)[O-])cc1,-2.36%
3,CC1=C(C(=O)Nc2ccccc2)SCCO1,-6.61%
4,O=C1C2(Cl)C3(Cl)C4(Cl)C(Cl)(Cl)C5(Cl)C3(Cl)C1(Cl)C5(Cl)C24Cl (stereo not given),72.3% (active)
5,Cc1ccc(C(C)C)c(OCC(=O)N2CCN(CC(=O)N3CCOCC3)CC2)c1,4.64%
6,Cc1ccc(CN2CCCC(C(=O)c3ccc4c(c3)OCO4)C2)cc1C (stereo not given),-21.1%
7,COc1cc2nc(N3CCN(C(=O)[C@@H]4CCCO4)CC3)nc(N)c2cc1OC,2.61%
8,CN1CCN(C(=S)SCC(=O)Nc2ccc(Cl)cc2C(=O)c2ccccc2)CC1,-28.1%
9,Cc1ccc(Cn2nnnc2CN2CCC(n3nnc4ccccc43)CC2)cc1,-21.8%
10,CC(C(=O)Nc1ccc(Cl)cc1Cl)N1CC=C(c2ccccc2)CC1 (stereo not given),50% (active)
